This is an account of results in PubChem BioAssay (NCATS).

Inconclusive results are not listed. Active and inactive are the calls of the source. The call rests on the fitted dose curve; in most records, active means well fitted inhibition curve with a large enough effect; inconclusive means small, poorly fitted or top-dose-only effect; inactive means flat fitted curve, though single readings scatter.
On the % scale 0 is the no-effect control and ±100 the full control effect; potency means the concentration at half of the fitted maximal effect.

This assay concerns HaCat. In words: Cytotoxic Profiling of Annotated Libraries Using Quantitative High-Throughput Screening (AID 1296008). Further: nearly all actives have a fitted effect of over 60% in size. Conditions: Five cell lines viability, CellTiter-Glo ATP luminescence, 48-72 h; max response: stronger effect = lower value. The gist of the method: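 Cells exposed to compounds for 48 or 72 hr at 37 degrees Celsius. Viability read as ATP-coupled luminescence with CellTiter-Glo after 10 min at room temperature.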
(In general: ATP-based viability assays read luminescence as a measure of living cells.)
On to `CCC1C(=O)N(C)c2cnc(Nc3ccc(C(=O)NC4CCC(N5CCN(CC6CC6)CC5)CC4)cc3OC)nc2N1C(C)C` (centres undefined), for which the Potency was 0.0366 µM (active). Take `C[C@@H]1O[C@@H](O[C@H]2[C@H](O)[C@@H](O)[C@H](OC3CCC4(C)C5CCC(C)(C(CO)OC6OC(CO)C(O)C(O)C6O)CC5=CCC4C3(C)C)O[C@@H]2CO)[C@H](O)[C@H](O)[C@H]1O` (some centres undefined): the max response is -0.0812% (inactive).

With `C[C@@H]1C[C@@H](O)[C@@]23CO[C@@H](O)[C@@H]2CCC[C@@H]3[C@@]12C[C@@H](c1ccoc1)OC2=O`, the max response is -27.9% (inactive).

`CC(C)(C)OC(=O)N1CCC(OCc2nc(-c3ccncc3)no2)CC1`: the max response is 4.75% (inactive). On the same count and under the same terms, then `CC1(C)CC[C@]2(C(=O)O[C@@H]3O[C@H](CO)[C@@H](O)[C@H](O)[C@H]3O)CC[C@]3(C)C(=CCC4[C@@]5(C)C[C@@H](O)[C@H](O)C(C)(C)C5CC[C@]43C)C2[C@@H]1O` (some centres undefined), with 2.98% (inactive). The same measure, in the same setting: then `CC(C)C(NC(=O)c1ccc2ccccc2n1)C(=O)NC(CC(=O)O)C(=O)COc1c(F)cccc1F` (centres undefined), with -3.62% (inactive). Take `CC1=CC(=O)CC(C)(C)[C@@]1(O)CC[C@@H](C)O[C@@H]1O[C@H](CO)[C@@H](O)[C@H](O)[C@H]1O`: the max response is -28.9% (inactive). The same measure, in the same setting: the value for `CC(O)/C=C/C1C(C)C(O[C@@H]2O[C@H](CO)[C@@H](O)[C@H](O)[C@H]2O)C(O)CC1(C)C` (some centres undefined) was 1.9% (inactive); that for `CO[C@H]1C[C@@H]2CC[C@@H](C)[C@@](O)(O2)C(=O)C(=O)N2CCCC[C@H]2C(=O)O[C@H]([C@H](C)C[C@H]2CC[C@@H](OP(C)(C)=O)[C@H](OC)C2)CC(=O)[C@H](C)/C=C(\C)[C@@H](O)[C@@H](OC)C(=O)[C@H](C)C[C@H](C)/C=C/C=C/C=C/1C` was -3.04% (inactive); that for `CCCCC1CCN(CCCC(=O)c2ccccc2C)CC1` was -61.6% (inactive). As to `CC12CCC(OC3OC(CO)C(O)C(OC4OC(CO)C(O)C(O)C4O)C3O)CC1CCC1C2CCC2(C)/C(=C3/COC(=O)C3)CCC12O` (centres undefined), the max response is -0.083% (inactive). As for `NCc1c[nH]c(=S)n1[C@@H]1CCc2c(F)cc(F)cc2C1`, the max response was 3.97% (inactive). Take `C[C@@H]1C(=O)O[C@H]2C[C@]34[C@H]5C[C@@H](C(C)(C)C)[C@]36[C@@H](OC(=O)[C@H]6O)O[C@]4(C(=O)O5)[C@]21O`: the max response was 3.22% (inactive). For the molecule `CC(C)(C)c1ccc(S(=O)(=O)NCc2ccc(C(=O)Nc3cccnc3)cc2)cc1`, the Potency was 6.51 µM (active). With `COCCOc1ccc(N2CCN(CCn3ncc4c3nc(N)n3nc(-c5ccco5)nc43)CC2)cc1`, the max response is 2.38% (inactive). Consider `CCOCc1nc2c(N)nc3ccccc3c2n1CC(C)(C)O`, for which the max response was 3.85% (inactive). For the molecule `CC[C@H](C)[C@H](NC(=O)[C@H]([C@@H](C)CC)N(C)C(C)=O)C(=O)N[C@H](C(=O)N[C@@H](CC(C)C)C(=O)[C@@]1(C)CO1)[C@@H](C)O`, the Potency was 0.0366 µM (active). For `COC(=O)[C@H](O)[C@H]1C(C)(C)[C@H](OC(=O)C(C)C)[C@@]2(O)C(=O)[C@]1(C)C1CC[C@]3(C)C(CC(=O)O[C@H]3c3ccoc3)[C@]13O[C@@H]32` (some centres undefined), the max response was -4.38% (inactive). Same read-out and setting: the value for `COc1ccc([C@@H]2OC[C@H]3[C@@H]2CO[C@@H]3c2ccc(OC3OC(CO)C(O)C(O)C3O)c(OC)c2)cc1OC` (some centres undefined) was -0.266% (inactive); that for `CC1=C(CCC(C)O[C@@H]2O[C@H](CO)[C@@H](O)[C@H](O)[C@H]2O)C(C)(C)CCC1=O` (some centres undefined) was -0.525% (inactive); that for `CC(C)C(C#N)O[C@@H]1O[C@H](CO[C@@H]2O[C@@H](C)[C@H](O)[C@@H](O)[C@H]2O)[C@@H](O)[C@H](O)[C@H]1O` (some centres undefined) was -12% (inactive). Same read-out and setting: the value for `CC1(C)CCCC2(C)C1CC=C1C(=O)OC(O)C12O` (centres undefined) was 3.25% (inactive). The same measure, in the same setting: the value for `C=C1CCC2C(C)(C(=O)O)CCCC2(C)C1CCC(C)CC(=O)O` (centres undefined) was 3.35% (inactive); that for `CC(O)CCC1C(CO[C@@H]2O[C@H](CO)[C@@H](O)[C@H](O)[C@H]2O)CC(O)CC1(C)C` (some centres undefined) was -5.9% (inactive). As to `C[C@@H]1O[C@@H](O[C@H]2[C@H](O)[C@@H](O[C@@H]3O[C@H](CO)[C@@H](O)[C@H](O[C@@H]4O[C@H](CO)[C@@H](O)[C@H](O)[C@H]4O)[C@H]3O)[C@H](O[C@H]3CC[C@@]4(C)C(=CC[C@@H]5C4CC[C@@]4(C)C5C[C@@H]5OC6(CC[C@@](C)(CO[C@@H]7O[C@H](CO)[C@@H](O)[C@H](O)[C@H]7O)O6)[C@@H](C)[C@@H]54)C3)O[C@@H]2CO)[C@H](O)[C@H](O)[C@H]1OC1OC(CO)C(O)C(O)C1O` (some centres undefined), the max response is -1.18% (inactive). Still for that read-out and setting: the value for `CC(C)(C)C(=O)CN1C(=O)[C@H](NC(=O)Nc2cccc(C(=O)O)c2)CN(C2CCCCC2)c2ccccc21` was -3.07% (inactive); that for `CC(C)=CCC/C(C)=C/CO[C@@H]1O[C@H](CO)[C@@H](OC(=O)/C=C/c2ccc(O)cc2)[C@H](O[C@@H]2O[C@@H](C)[C@H](O)[C@@H](O)[C@H]2O)[C@H]1O` was -28.8% (inactive); that for `CC1CCC2(CO)C(C(=O)O)=CCCC2C1(C)CCc1ccoc1` (centres undefined) was -11.9% (inactive). Still for that read-out and setting: the value for `C=CC1(C)C=C2CCC3C(C)(C)C(O[C@@H]4O[C@@H](CO)[C@H](O)[C@H]4O)CCC3(C)C2CC1O[C@@H]1O[C@H](C)[C@H](O)[C@H](O)[C@H]1O` (some centres undefined) was 4.85% (inactive). On the same count and under the same terms, then `COc1cc(/C=C/C(=O)OC[C@H]2O[C@@](CO)(O[C@H]3O[C@H](CO)[C@@H](O)[C@H](O)[C@H]3O)[C@@H](OC(=O)/C=C/c3ccc(O)c(OC)c3)[C@@H]2O)ccc1O`, with -7.21% (inactive); and `O=C(C(c1ccccc1)c1ccccc1)N1CCN(CC(O)COc2cccc3ncccc23)CC1` (centres undefined), with -24.2% (inactive); and `C[C@@H]1O[C@@H](O[C@H]2[C@H](O)[C@@H](O[C@@H]3O[C@H](CO)[C@@H](O)[C@H](O[C@@H]4O[C@H](CO)[C@@H](O)[C@H](O)[C@H]4O)[C@H]3O)[C@H](O[C@H]3CC[C@@]4(C)C(=CC[C@@H]5C4CC[C@@]4(C)C5C[C@@H]5OC6(CC[C@@](C)(CO[C@@H]7O[C@H](CO)[C@@H](O)[C@H](O)[C@H]7O)O6)[C@@H](C)[C@@H]54)C3)O[C@@H]2CO)[C@H](O)[C@H](O)[C@H]1O` (some centres undefined), with -19% (inactive).

With `COc1ccc(/C=C/C(=O)O[C@@H]2[C@@H](O)[C@@H](O)[C@H](O[C@@H]3C=C(CO)[C@H]4[C@H](O[C@@H]5O[C@H](CO)[C@@H](O)[C@H](O)[C@H]5O)OC=C[C@H]43)O[C@H]2C)cc1O`, the max response is -15% (inactive). The same measure, in the same setting: the value for `CC1CC[C@]2(C(=O)O)CC[C@]3(C(=O)O)C(=CCC4[C@@]5(C)CC[C@H](OC6OC(C)C(O)C(OC7OC(CO)C(O)C(O)C7O)C6O)C(C)(C)C5CC[C@]43C)C2C1C` (some centres undefined) was -2.82% (inactive); that for `C/C(=C/CO)CC[C@@H]1[C@@](C)(O)CCC2C(C)(C)CCC[C@]21C` (some centres undefined) was 0.603% (inactive). Turning to `O=C(NCC(O)CO)c1ccncc1Nc1ccc(I)cc1F` (centres undefined), the Potency is 18.4 µM (active). Regarding `CC(=O)O[C@@H](CO[C@@H]1O[C@H](CO)[C@H](O)[C@H](O)[C@H]1O)[C@]1(C)C=C2CC[C@@H]3C(C)(C)[C@@H](O)CC[C@@]3(C)[C@@H]2CC1`, the max response is 2.2% (inactive).

Consider `C[C@@H]1CC[C@]2(C(=O)O)CC[C@]3(C)C(=CCC4[C@@]5(C)C[C@@H](O)[C@H](O)[C@@](C)(CO)C5CC[C@]43C)C2[C@]1(C)O` (some centres undefined), for which the max response was 4.14% (inactive). `CC(C)=CCC[C@](C)(O)[C@H]1CC[C@]2(C)[C@@H]1[C@H](O)CC1[C@@]3(C)CC[C@H](O)C(C)(C)C3[C@@H](O[C@@H]3O[C@H](CO)[C@@H](O)[C@H](O)[C@H]3O[C@@H]3OC[C@@H](O)[C@H](O)[C@H]3O)C[C@]12C` (some centres undefined): the max response is -1.39% (inactive).
